# According to PubChem BioAssay (NCI):
# The panel holds about 83,000 compounds, 20% with a hit somewhere; the sample as a whole holds those more often.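 Values shown are percent growth following 48 h exposure of cells in 96-well plates to a single concentration of compound; below 10 was considered active.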 Values without a mark were called inactive. Active and inactive are the calls of the source.
# System: SK-MEL-2 melanoma
# Assay: NCI-60 one-dose screen, 48 h (100 = growth as untreated, 0 = no growth, -100 = all killed)
# Conditions: 10 µM unless noted
# Method: Growth inhibition of the SK-MEL-2 human tumor cell line is measured as a screen for anti-cancer activity. Cells are grown in 96 well plates and exposed to the test compound for 48 hours. Compounds are tested at a single concentration, which is 10^-5 M for most compounds. The reported endpoint is percent growth (GI% or GIPRCNT), where numbers from 0 - 100% represent growth inhibition, and numbers from -100% - 0 represent cell death. For example, a value of 40 represents 60% growth inhibition. A value of 0 means no net growth occurred over the course of the experiment. A value of -40 indicates 40% of cells at the beginning of the experiment died by the end of the experiment. A value of -100 means all cells are dead at the end of the experiment.
# NCI-60 Human Tumor Cell Lines Screen was performed using the standard one-dose NCI protocol, which is described in more detail at https://dtp.cancer.gov/discovery_development/nci-60/default.htm.
# Compounds with GIPRCNT values below 10 were considered active. Activity score was based on GIPRCNT using the following formula: […]
# Score is 0 for GIPRCNT values of 100 or above, 50 for GIPRCNT values of 0, and 100 for GIPRCNT values of -100.
row,SMILES,growth
1,CC(=O)O[C@@H]1/C=C/C(=O)N[C@@H](C)CCC/C=C/[C@@H]2CCC[C@H]21,119%
2,CNCCNc1nc2ccccc2c2c(=O)c3cccc(OC)c3sc12,73.1%
3,N#C/C(=C\c1c(-c2ccccc2)[nH]c2ccccc12)S(=O)(=O)c1ccccc1,46.6%
4,CN1CCN(c2nc(Nc3ccc(O)cc3)nc3ccccc23)CC1,76.8%
5,NCCNc1nc2ccc(F)cc2c2c(=O)c3cc(F)ccc3sc12,91.5%
6,Nc1nc(Nc2cccc(F)c2)nc2ccccc12,50.6%
7,COc1ccccc1C1=C(Br)C(=O)c2nc(C)ccc2C1=O,97.2%
8,COc1cc2nc(-c3cccc4cccnc34)nc(NC3CCN(Cc4ccccc4)CC3)c2cc1OC,-77.8% (active)
9,CCN1C(=O)N(c2ccccc2)C2NN=c3s/c(=C4\C(=O)N(C(C)C)c5ccccc54)c(=O)n3C21 (stereo not given),48.8%
10,S=C1NC2(c3ccccc3)CCC(=S)N2c2ccccc21 (stereo not given),97.1%
11,O=C1NC(=O)C(=Cc2cn(Cc3cn(Cc4ccc(Cl)cc4Cl)nn3)c3ccccc23)C(=O)N1,79.3%
12,O=C(/C=C/c1ccc(F)cc1)c1ccc(Nc2nc(NCCO)nc(Nc3ccc(Cl)cc3)n2)cc1,103%
13,NC1(N2SC(S)=C3CCCC=C32)CCCCC1,111%
14,Cc1ccc(NCCNCC(O)CO)c2c(=O)c3ccccc3sc12 (stereo not given),75.8%
15,COC(=O)c1c2c(c(C)[n+]([O-])c1C)C(=O)C(NCc1ccc(Br)cc1)=CC2=O,47.1%
16,Cc1ccc(C(=O)c2oc3ccc4c(C)cc(=O)oc4c3c2C)cc1,32.1%
17,O=C(/C=C/c1ccccn1)c1ccc(OCc2nnc(-c3ccc(Cl)cc3)o2)cc1,98.6%
18,Nc1nc(-c2cnccn2)nn1-c1nc2ccccc2s1,99.5%
19,O=C(CSc1ncccc1C(=O)O)Nc1ccc(Oc2ccccc2)cc1,106%
20,O=c1oc2ccc(Cl)cc2c(=O)n1-c1ccc(F)cc1F,-26.4% (active)

row,SMILES,growth
1,C=CCN1C(=O)/C(=c2\sc3n(c2=O)NC2C(N=3)N(CC)C(=O)N2CC)c2ccccc21 (stereo not given),65.9%
2,CCCc1c(C)c2sc(=O)[nH]c2[nH]c1=O,108%
3,O=C(CN1C=NC2C(N3CCOCC3)=NC=NC21)c1cccc2ccccc12 (stereo not given),99%
4,COc1ccc(-n2c(C(O)c3ccccc3)nn(CN3CCOCC3)c2=S)cc1 (stereo not given),95.2%
5,O=C(N/N=C/c1ccccc1O)C(=O)Nc1ccc(F)cc1,71.6%
6,Fc1ccc(Oc2ccc(Nc3ncnc4onc(-c5ccccc5)c34)cc2)cc1,112%
7,O=C(/C=C/c1ccc(Cl)cc1)c1ccc(Nc2nc(NCCO)nc(N3CCOCC3)n2)cc1,109%
8,COc1ccc(N2C(=O)CC(c3cc(OC)c(OC)c(OC)c3)C3C2=NC(=O)N3C)cc1 (stereo not given),116%
9,Cc1ccccc1CNC(=O)C1CN(c2ccc(Cl)cc2)N(c2ccc(Cl)cc2)C1=O (stereo not given),91.8%
10,O=C(Nc1ccccc1O)c1ccc(Oc2cccc(C(=O)Nc3ccccc3O)c2)cc1,28.4%
11,O=C(Nc1ncc(Cc2cccc(C(F)(F)F)c2)s1)C1COc2ccccc2O1 (stereo not given),88%
12,CCOC(=O)C1(C(=O)OCC)N=C(c2ccccc2)C=C1c1ccccc1,82.8%
13,O=c1[nH]nnc2c1ncn2C1OC(CO)C(O)C1O (stereo not given),6% (active)
14,COc1ccccc1CNC(=O)C1c2ccccc2C(=O)N(CC(C)C)C1c1cccs1 (stereo not given),87.2%
15,O=S1(=O)CCN(Cc2ccccc2)CC1,119%
16,COc1ccc(Nc2cc(C)nc(NCc3ccccc3)n2)cc1,31.1%
17,CC/C=C\C[C@H](O)C/C=C1/C(=O)C=C[C@@H]1C/C=C\CCCC(=O)OCCS(=O)(=O)c1ccccc1,72%
18,FC(F)(F)c1cccc(Nc2nc3ccccc3nc2Nc2cccc(C(F)(F)F)c2)c1,-62.5% (active)
19,Cc1ccc(S(=O)(=O)c2c(COC(=O)c3cccc(C)c3)c(-c3ccccc3)nn2C)cc1,27.2%
20,COc1cc(/C=C2\CCC/C(=C\c3cc(CN4CCOCC4)c(O)c(OC)c3)C2=O)cc(CN2CCOCC2)c1O,62.7%
